# Compound activity as filed in PubChem BioAssay.
# The list is not random: actives were taken first. Their share in the collection is about 5.7%.
# JMJD2A Tudor: inhibitors of human JMJD2A Tudor domain. O75164. AlphaScreen JMJD2A-Tudor / H3K4me3 peptide binding. Potency, µM (titrated, usually from 114 µM), inactives show at the top dose activity change, negative = inhibition, most hits filed as inhibitors. 390,000 compounds, 4.4% hits; further: potency means the concentration at half of the fitted maximal effect; on the % scale 0 is the no-effect control and ±100 the full control effect; nearly all actives have a fitted effect of over 50% in size
# Target sequence (O75164 whole entry, looked up, the tested form may be a part): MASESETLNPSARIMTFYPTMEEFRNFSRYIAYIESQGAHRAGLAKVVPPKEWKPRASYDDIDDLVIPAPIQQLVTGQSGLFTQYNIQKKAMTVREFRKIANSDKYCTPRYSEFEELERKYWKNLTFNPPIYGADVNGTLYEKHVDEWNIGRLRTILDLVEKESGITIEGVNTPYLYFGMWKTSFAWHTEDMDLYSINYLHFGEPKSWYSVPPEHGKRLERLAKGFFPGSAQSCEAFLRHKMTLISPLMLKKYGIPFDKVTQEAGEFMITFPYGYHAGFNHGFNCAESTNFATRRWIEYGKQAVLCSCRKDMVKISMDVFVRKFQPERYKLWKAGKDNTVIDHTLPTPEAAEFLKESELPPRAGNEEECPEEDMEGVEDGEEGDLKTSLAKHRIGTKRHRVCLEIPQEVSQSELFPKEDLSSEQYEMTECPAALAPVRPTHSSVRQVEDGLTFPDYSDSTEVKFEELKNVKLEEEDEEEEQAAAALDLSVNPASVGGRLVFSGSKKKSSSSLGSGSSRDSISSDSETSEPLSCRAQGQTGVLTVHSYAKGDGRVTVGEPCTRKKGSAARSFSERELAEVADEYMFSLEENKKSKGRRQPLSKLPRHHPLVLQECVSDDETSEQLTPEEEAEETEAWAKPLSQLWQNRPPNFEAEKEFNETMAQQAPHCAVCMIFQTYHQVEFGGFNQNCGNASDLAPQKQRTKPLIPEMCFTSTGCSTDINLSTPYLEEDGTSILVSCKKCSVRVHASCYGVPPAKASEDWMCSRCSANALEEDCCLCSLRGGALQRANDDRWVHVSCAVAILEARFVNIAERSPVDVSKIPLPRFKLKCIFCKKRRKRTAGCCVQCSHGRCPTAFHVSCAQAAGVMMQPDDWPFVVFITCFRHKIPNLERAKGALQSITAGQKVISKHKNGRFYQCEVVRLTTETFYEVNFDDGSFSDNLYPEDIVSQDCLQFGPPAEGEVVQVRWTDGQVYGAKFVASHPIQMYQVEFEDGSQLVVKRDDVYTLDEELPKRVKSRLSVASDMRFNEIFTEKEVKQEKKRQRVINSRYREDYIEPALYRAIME
# PI5P4K alpha inh: blocks human PI5P4K alpha kinase activity | P48426 | PI5P4Kalpha enzyme, ADP-Glo luminescence, 60 min; stronger effect = lower value | max response, % | 330,000 compounds, 1.2% hits; active means max response of -50% or lower; inconclusive means between -30% and -50%; inactive means -30% or higher; further: value at the top dose of about 77 µM; on the % scale 0 is the no-effect control and ±100 the full control effect
#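 Human PI5P4Kalpha with substrate in 0.038 M HEPES pH 7.4, 0.28 mM EGTA, 0.1% CHAPS, 5% DMSO; reaction started with 5 microM ATP (final), 60 min at room temperature. ADP formed read by ADP-Glo luminescence.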
# L3MBTL1 inh: inhibitors of human L3MBTL1 | Potency, µM (highest dose often 57.1 µM), inactives show top-dose activity, negative = inhibition, hits mostly inhibitors | AID 485360 | 230,000 compounds, 0.66% hits | AlphaScreen L3MBTL1–H3K9me1 peptide binding; further: potency means the concentration at half of the fitted maximal effect; on the % scale 0 is the no-effect control and ±100 the full control effect; nearly all actives have a fitted effect of over 60% in size
#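 AlphaScreen assay: L3MBTL1 (50 nM final) was preincubated 30 min at room temperature with biotinylated H3(1-15)K9me1 peptide (75 nM final), then 30 min with library compounds; streptavidin donor and nickel chelate acceptor beads (10 ug/mL final) added, 30 min dark.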
# KDM4E inh: JMJD2E (human) inhibition. B2RXH2. JMJD2E catalytic domain, FDH-coupled NADH fluorescence (FDH is formaldehyde dehydrogenase). Potency, µM (top dose mostly 57.1 µM), for the others: at the highest dose activity change, negative = inhibition, usual class: inhibitors. 230,000 compounds, 1.6% hits; active means well fitted inhibition curve with a large enough effect, not every such curve was filed as active; inconclusive means small, poorly fitted or top-dose-only effect, or another doubt; inactive means no such curve, though single readings can be large or run the other way;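 further: potency means the concentration at half of the fitted maximal effect; 0% = wells with enzyme and -100% = buffer wells without enzyme; nearly all actives have a fitted effect of over 50% in size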
# BAZ2B inh: inhibitors of human BAZ2B bromodomain. AID 504333. 360,000 compounds, 4.4% hits. Q9UIF8. Potency, µM (top dose mostly 114 µM), inactives show top-dose activity change, negative = inhibition, actives largely listed as inhibitors. AlphaScreen BAZ2B-H3K14Ac peptide displacement; further: potency means the concentration at half of the fitted maximal effect; on the % scale 0 is the no-effect control and ±100 the full control effect; nearly all actives have a fitted effect of over 60% in size
#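 Protein-peptide AlphaScreen: BAZ2B 50 nM, b-H3K14Ac 50 nM, 1x PBS pH 7.4 + 0.01% Tween-20. Preincubation 30 min RT; cpd 30 min RT (top 110 uM); beads 20 min RT, light-protected.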
# HP1b chromo inh: HP1-beta chromodomain-methylated histone interaction inhibition | 390,000 compounds, 0.56% hits | Potency, µM (titrated, usually from 114 µM), for the others: at the highest dose activity change, negative = inhibition, most hits filed as inhibitors | AlphaScreen HP1-beta / biotin-H3K9me3 peptide binding | P83916; further: potency means the concentration at half of the fitted maximal effect; nearly all actives have a fitted effect of over 70% in size
#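 Compound inhibition of the preformed complex between 50 nM HP1-beta and 50 nM biotinylated H3K9me3 peptide was read by AlphaScreen. Buffer was PBS pH 7.4 with 0.01% Tween-20. Incubations ran 30 min at room temperature, with 10 ug/mL donor/acceptor beads.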
# An asterisk follows results filed as active; ? = inconclusive; / = no result shown; [ ] = another dose, or the depositor's remark. Unless noted, the call rests on the fitted dose curve; in most records, active means well fitted inhibition curve with a large enough effect; inconclusive means small, poorly fitted or top-dose-only effect; inactive means no such curve, though single readings can be large or run the other way.
SMILES,JMJD2A Tudor,PI5P4K alpha inh,L3MBTL1 inh,KDM4E inh,BAZ2B inh,HP1b chromo inh
COc1cccc(NC(=O)Nc2cccc(C(=O)O)c2)c1,2%,7,4%,-5%,1%,46%
Cc1ccc(/C=C/C(=O)NCCc2ccccc2)o1,28µM*,-60*,-12%,/,?,?
COc1ccc(CCNC(=O)Cn2nc(-c3ccc(Cl)cc3)ccc2=O)cc1OC,-21%,/,/,/,0%,6%
CC(C)CCN(C(=O)c1cc(=O)[nH]c2ccccc12)c1c(N)n(Cc2ccccc2)c(=O)[nH]c1=O,-9%,-2,3%,/,8%,51%
Cc1cccc(Cn2cnc3c(cnn3-c3ccc(Cl)cc3)c2=O)c1,-1%,/,/,/,-2%,33%
COc1ccc(-c2csc(=NCCO)n2-c2ccccc2)cc1,?,1,/,/,32µM*,?
O=C(CSc1nc(NS(=O)(=O)c2ccccc2)cc(=O)[nH]1)Nc1ccc(Cl)cc1,-26%,?,?,?,79µM*,54%
Cc1ccc(CN(C(=O)COc2ccccc2Cl)c2ccccn2)o1,-7%,/,/,/,?,30%
O=C(COC(=O)CCc1nc2ccccc2s1)NC(=O)NCc1ccco1,-33%,-3,/,9%,50µM*,-9%
Cc1ccc(CN2CCN(/N=C\C=C\c3ccccc3)CC2)cc1,40µM*,6,?,5%,28µM*,?
O=C(Nc1ccc2cn[nH]c2c1)c1ccccc1F,-15%,-5,10%,0%,4%,27%
O=C(CCCCCCCC(=O)NNC(=O)Nc1ccccc1)NNC(=O)Nc1ccccc1,79µM*,-6,-10%,-5%,79µM*,4%
COc1cc(C(=O)N(Cc2ccccn2)CC2CCCO2)cc(OC)c1OC (stereo unspecified),18µM*,/,/,-10%,56µM*,-17%
Cc1ccc(/C=N/c2sc3c(c2C#N)CCC3)o1,45µM*,-21,?,?,?,-69%
S=c1[nH]ccn1Cc1ccccc1,14µM*,-5,-12%,10%,-15%,-31%
CCN(CC(=O)Nc1c(F)cccc1F)C(=O)c1ccc(COc2ccccc2)o1,-19%,-4,6%,/,9%,-4%
O=c1cc(CSc2n[nH]c(-c3ccccc3)n2)[nH]c2ccccc12,-23%,/,/,/,-1%,19%[57 µM]
COc1ccc2c(c1)c(C(O)CN1CCN(Cc3ccc4c(c3)OCO4)CC1)c(C)n2C (stereo unspecified),56µM*,9,-36%,?,?,?
COc1cccc2oc3cc(C#CC4(O)CCCCC4)ccc3c(=O)c12,-27%,-17,-1%,/,-12%,36%
COc1cc(C(Nc2ccc3c(c2)OCO3)C(=O)NC2CCCCC2)cc(OC)c1OC (stereo unspecified),?,-10,-10%[11.4 µM],28µM*,40µM*,-31%
Cc1ccc2c(c1C)NC(C(=O)O)C1CC=CC21 (stereo unspecified),7.9µM*,/,5µM*,20µM*,7.1µM*,11µM*
Cc1ccc(C(=O)C2=C(O)C(=O)N(Cc3ccccc3)C2c2cccnc2)o1 (stereo unspecified),50µM*,/,-3%,1%,-1%,-10%
